PubChem BioAssay (EPA / NIEHS)
Where “and” joins values, the source holds several entries; their conditions need not be identical. Equal entries are not always repeated. Results filed as inconclusive are left out. Where a structure was tested more than once in an assay, its records may differ in their call. Calls of active or inactive are those of the source. The calls were made as follows, unless noted: active = hit-call score of the fitted dose curve at least 0.9, where 1 is the maximum; inactive = score below 0.9.

What was measured:
[1] = target: Glucocorticoid receptor (Homo sapiens) (UniProt P04150); experiment: ATG_GR_TRANS: Attagene TRANS-FACTORIAL HepG2 Assay for human Glucocorticoid Receptor (GR) (AID 2282978; active = hit-call score of the fitted dose curve at least 0.9, where 1 is the maximum;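 also: activators score as hits since higher reporter transcript over DMSO is fitted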); conditions: HepG2 Attagene TRANS GR reporter, mRNA transcription
Summary of the method: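 Transiently transfected HepG2 cells express chimeric NR-GAL4 proteins acting on GAL4-UAS reporter units. Compounds are applied for 24 h. mRNA induction over DMSO is measured by capillary electrophoresis.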

[2] = target: Bile acid receptor (Homo sapiens) (UniProt Q96RI1); experiment: ATG_FXR_TRANS: Attagene TRANS-FACTORIAL HepG2 Assay for Farnesoid X Receptor (FXR) (AID 2282979; active = hit-call score of the fitted dose curve at least 0.9, where 1 is the maximum;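 also: hits raise reporter mRNA above DMSO so AC50 marks FXR activation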); conditions: HepG2 Attagene TRANS FXR-GAL4 reporter transcription
Summary of the method: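 After 24 h chemical treatment of transfected HepG2 cells, GAL4-UAS reporter transcripts driven by an exogenous FXR-GAL4 fusion were measured by RT-PCR and capillary electrophoresis. Increases over DMSO were fitted.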

[3] = target: Oxysterols receptor LXR-beta (Homo sapiens) (UniProt P55055); experiment: ATG_LXRb_TRANS: Attagene TRANS-FACTORIAL HepG2 Assay for human Liver X Receptor beta (LXRb) (AID 2282981; active = hit-call score of the fitted dose curve at least 0.9, where 1 is the maximum); conditions: HepG2 Attagene TRANS GAL4-LXRb reporter, mRNA
Summary of the method: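 Transient transfection HepG2 (multiplexed RTUs, GAL4-UAS); NR-Gal4 chimera; 24 h exposure; RNA → RT-PCR → 6-FAM primer extension → HpaI → CE; increase vs DMSO.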

[4] = target: Hepatocyte nuclear factor 4-alpha (Homo sapiens) (UniProt P41235); experiment: ATG_HNF4a_TRANS: Attagene TRANS-FACTORIAL HepG2 Assay for human Hepatocyte Nuclear Factor 4 alpha (HNF4a) (AID 2282982; active = hit-call score of the fitted dose curve at least 0.9, where 1 is the maximum); conditions: HepG2 HNF4a transactivation reporter, mRNA readout
Summary of the method: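 Readout is fluorescent reporter-transcript fragments resolved by capillary electrophoresis after RT-PCR from HepG2 cells dosed for 24 h. Cells carried transfected GAL4-UAS reporter constructs measuring exogenous NR-GAL4 chimera activity; DMSO served as baseline.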

[5] = ATG_M_32_TRANS: Attagene TRANS-FACTORIAL HepG2 Assay for M32 Transcription Factor (Internal Marker) (AID 2282984; active = hit-call score of the fitted dose curve at least 0.9, where 1 is the maximum;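 also: transcript level of a background control reporter unit measured by RT-PCR and capillary electrophoresis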); conditions: HepG2 Attagene TRANS M32 internal marker reporter
Summary of the method: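 Measures reporter mRNA induction in human HepG2 liver cells after 24 h chemical treatment. Transcripts from transiently transfected GAL4-UAS reporter units are amplified, fluorescently labelled and sized by capillary electrophoresis; gain of signal relative to DMSO.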

[6] = target: Nuclear receptor subfamily 4 group A member 2 (Homo sapiens) (UniProt P43354); experiment: ATG_NURR1_TRANS: Attagene TRANS-FACTORIAL HepG2 Assay for human Nuclear Receptor Related Protein 1 (NURR1) (AID 2282985; active = hit-call score of the fitted dose curve at least 0.9, where 1 is the maximum); conditions: HepG2 Attagene TRANS reporter, mRNA readout
Summary of the method: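 Transient transfection of HepG2, human liver cells, with multiple GAL4-UAS reporter transcription units. Cells dosed 24 h, RNA isolated, reverse-transcribed, PCR-amplified, FAM-labelled, HpaI-digested, sized by capillary electrophoresis. DMSO served as negative control.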

[7] = target: Transcriptional activator Myb (Homo sapiens) (UniProt P10242); experiment: ATG_Myb_CIS: Attagene CIS-FACTORIAL HepG2 Assay for human Myeloblastosis (Myb) Proto-Oncogene Transcription Factor (AID 2282986); conditions: HepG2 Attagene CIS-FACTORIAL Myb reporter transcription; actives raise or lower the signal
Summary of the method: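 Using HepG2 liver cells bearing transiently transfected cis-promoter reporter constructs, the assay measures induction or loss of reporter mRNA after 24 hours of dosing. Detection used fluorescently labeled RT-PCR products separated by capillary electrophoresis.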

[8] = target: Nuclear respiratory factor 1 (Homo sapiens) (UniProt Q16656); experiment: ATG_NRF1_CIS: Attagene CIS-FACTORIAL HepG2 Assay for human Nuclear Respiratory Factor 1 (NRF1) Orphan Gene (AID 2282987); conditions: HepG2 NRF1 cis-element reporter, Attagene multiplex; actives raise or lower the signal
Summary of the method: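 Reporter mRNA induction or loss in HepG2 cells after 24 h dosing; cis-regulated reporter constructs report endogenous transcription-factor activity. Quantified by RT-PCR/capillary electrophoresis fluorescence, DMSO-referenced.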

[9] = ATG_NFI_CIS: Attagene CIS-FACTORIAL HepG2 Assay for human Nuclear Factor I (NFI) (AID 2282989); conditions: HepG2 cis-regulatory reporter, NFI response element transcription; actives raise or lower the signal
Summary of the method: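 Endogenous TF activity in HepG2 cells transiently transfected with cis-element-driven multiplexed reporter units, read 24 h after dosing. Reporter mRNA quantified by RT-PCR, 6-FAM labelling, HpaI digestion and capillary electrophoresis; bidirectional fit versus DMSO.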

[10] = target: Myc proto-oncogene protein (Homo sapiens) (UniProt P01106); experiment: ATG_Myc_CIS: Attagene CIS-FACTORIAL HepG2 Assay for human Myelocytomatosis (Myc) Proto-Oncogene Transcription Factor (AID 2282990); conditions: HepG2, Attagene cis-reporter transcription factor activity; actives raise or lower the signal
Summary of the method: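 HepG2, transient MRTU transfection (cis promoters, endogenous TFs); 24 h dosing; TriZol RNA → oligo(dT) RT → PCR → 6-FAM primer extension → HpaI cut → CE. Bidirectional fit vs DMSO.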

[11] = ATG_NF_kB_CIS: Attagene CIS-FACTORIAL HepG2 Assay for human Nuclear Factor Kappa B (NF-kB) (AID 2282991); conditions: HepG2 Attagene cis-factorial NF-kB reporter mRNA; actives raise or lower the signal
Summary of the method: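 DMSO served as negative control and baseline for bidirectional curve fitting. Transiently transfected HepG2 cells were dosed for 24 h, then reporter transcripts were measured by RT-PCR with capillary electrophoresis detection.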

[12] = ATG_NRF2_ARE_CIS: Attagene CIS-FACTORIAL HepG2 Assay for human Nuclear Factor Erythroid 2 Related Factor 2 (NFR2) response to Antioxidant Response Elements (ARE) (AID 2282992); conditions: HepG2 Attagene ARE/NRF2 reporter, transcription factor activity; actives raise or lower the signal;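 as to AC50: reporter mRNA level measured by RT-PCR and capillary electrophoresis fluorescence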
Summary of the method: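 HepG2 cells transiently transfected with multiplexed cis-regulated reporter transcription units measure endogenous transcription factor activity. Reporter mRNA at 24 h is quantified by RT-PCR, fluorescent labelling and capillary electrophoresis, with bidirectional fitting relative to DMSO.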

[13] = ATG_Oct_MLP_CIS: Attagene CIS-FACTORIAL HepG2 Assay for human Octamer-Binding Transcription Factor (Oct) (AID 2282993); conditions: HepG2 Attagene cis-factorial Oct reporter, mRNA; actives raise or lower the signal
Summary of the method: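 HepG2 cells transiently transfected with cis-element-driven reporter transcription units (endogenous TF activity); 24 h compound exposure. Reporter mRNA quantified by RT-PCR, 6-FAM labelling, HpaI digestion and capillary electrophoresis; bidirectional fit versus DMSO baseline.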

[14] = BSK_3C_TissueFactor: BioMAP Diversity Plus: 3C Assay for Tissue Factor Biomarker Activity (AID 2282997); conditions: BioMAP 3C HUVEC, tissue factor biomarker readout; actives raise or lower the signal
Summary of the method: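 Endothelial monolayers (human umbilical vein, primary) are dosed, incubated 24 h, and assayed for Tissue Factor by ELISA; DMSO serves as negative control for bidirectional fitting.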

[15] = BSK_3C_uPAR: BioMAP Diversity Plus: 3C Assay for Urokinase-type plasminogen activator receptor (uPAR) Biomarker Activity (AID 2282998); conditions: BioMAP 3C HUVEC, uPAR biomarker ELISA; actives raise or lower the signal
Summary of the method: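 Primary human umbilical vein endothelial cells, 3C system; surface uPAR measured by ELISA 24 h after dosing. Cytotoxicity via SRB total protein in parallel cultures; bidirectional fit against DMSO.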

[16] = BSK_3C_VCAM1: BioMAP Diversity Plus: 3C Assay for Vascular cell adhesion molecule 1 (VCAM1) Biomarker Activity (AID 2282999); conditions: BioMAP 3C HUVEC, VCAM1 ELISA, cytokine-stimulated; actives raise or lower the signal
Summary of the method: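 Endothelial cells from human umbilical vein are treated with test chemical. At 24 h, VCAM-1 is measured by ELISA, and responses in either direction are fitted relative to DMSO.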

[17] = BSK_4H_Eotaxin3: BioMAP Diversity Plus: 4H Assay for Eotaxin 3 Biomarker Activity (AID 2283000); conditions: primary human endothelial cells (HUVEC); actives raise or lower the signal;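 as to outcome: CCL26 protein level quantified by ELISA in parallel with SRB cytotoxicity check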
Summary of the method: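 ELISA quantitation of CCL26 (Eotaxin-3) protein from chemically dosed human vascular endothelial cells at 24 h; increases and decreases both scored relative to DMSO-treated baseline.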

[18] = target: human Peroxisome Proliferator-activated Receptor alpha (PPARa), PPARA (gene 5465) (UniProt Q07869); experiment: ATG_PPARa_TRANS: Attagene TRANS-FACTORIAL HepG2 Assay for human Peroxisome Proliferator-activated Receptor alpha (PPARa) (AID 2283001; active = hit-call score of the fitted dose curve at least 0.9, where 1 is the maximum;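 as to AC50: potency for gain of reporter signal over DMSO so agonist or activator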)
Summary of the method: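 Read-out is fluorescence of reporter cDNA fragments resolved by capillary electrophoresis after RT-PCR. Human HepG2 liver cells carried transfected PPARa-Gal4 chimera and GAL4-UAS reporter units, treated 24 h; activity scored as increase over DMSO.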

[19] = ATG_M_06_TRANS: Attagene TRANS-FACTORIAL HepG2 Assay for M06 Transcription Factor (Internal Marker) (AID 2282983; active = hit-call score of the fitted dose curve at least 0.9, where 1 is the maximum;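 also: reporter transcript level by RT-PCR then capillary electrophoresis fluorescence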); conditions: HepG2 Attagene TRANS M06 internal marker reporter
Summary of the method: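 Internal-marker background readout from a multiplexed TRANS reporter system in HepG2; 24 h dosing; mRNA induction quantified by RT-PCR plus capillary electrophoresis fluorescence; DMSO as negative control and baseline.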

Chain of Nuclear receptor subfamily 4 group A member 2 (Homo sapiens) (P43354 whole entry, looked up, the tested form may be a part): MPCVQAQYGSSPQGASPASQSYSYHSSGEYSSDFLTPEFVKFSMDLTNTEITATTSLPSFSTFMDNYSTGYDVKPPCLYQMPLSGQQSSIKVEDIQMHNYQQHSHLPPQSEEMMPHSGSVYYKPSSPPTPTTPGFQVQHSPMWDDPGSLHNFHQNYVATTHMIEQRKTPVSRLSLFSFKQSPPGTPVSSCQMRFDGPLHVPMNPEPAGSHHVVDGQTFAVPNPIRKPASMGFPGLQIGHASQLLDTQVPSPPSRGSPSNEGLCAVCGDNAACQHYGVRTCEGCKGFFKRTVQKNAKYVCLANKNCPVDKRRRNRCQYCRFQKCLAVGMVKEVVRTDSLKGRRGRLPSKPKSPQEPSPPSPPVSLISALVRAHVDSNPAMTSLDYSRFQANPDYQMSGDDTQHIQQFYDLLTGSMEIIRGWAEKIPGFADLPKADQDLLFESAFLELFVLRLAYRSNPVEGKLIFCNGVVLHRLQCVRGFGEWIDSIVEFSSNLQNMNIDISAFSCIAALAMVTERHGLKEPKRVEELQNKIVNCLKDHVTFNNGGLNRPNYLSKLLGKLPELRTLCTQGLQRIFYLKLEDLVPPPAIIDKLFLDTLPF
Chain of human Peroxisome Proliferator-activated Receptor alpha (PPARa), PPARA (gene 5465) (Q07869 whole entry, looked up, the tested form may be a part): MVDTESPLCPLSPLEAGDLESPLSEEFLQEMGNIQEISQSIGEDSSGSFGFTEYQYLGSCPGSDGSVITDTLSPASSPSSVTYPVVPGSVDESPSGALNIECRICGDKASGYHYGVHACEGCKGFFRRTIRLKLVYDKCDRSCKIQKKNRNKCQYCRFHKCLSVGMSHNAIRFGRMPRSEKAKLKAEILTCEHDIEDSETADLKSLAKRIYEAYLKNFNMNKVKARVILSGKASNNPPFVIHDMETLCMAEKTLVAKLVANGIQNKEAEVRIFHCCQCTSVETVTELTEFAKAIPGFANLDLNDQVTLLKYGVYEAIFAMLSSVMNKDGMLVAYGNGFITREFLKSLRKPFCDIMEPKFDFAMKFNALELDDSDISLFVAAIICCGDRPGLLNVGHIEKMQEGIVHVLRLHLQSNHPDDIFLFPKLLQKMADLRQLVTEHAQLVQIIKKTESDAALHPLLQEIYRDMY
Chain of Transcriptional activator Myb (Homo sapiens) (P10242 whole entry, looked up): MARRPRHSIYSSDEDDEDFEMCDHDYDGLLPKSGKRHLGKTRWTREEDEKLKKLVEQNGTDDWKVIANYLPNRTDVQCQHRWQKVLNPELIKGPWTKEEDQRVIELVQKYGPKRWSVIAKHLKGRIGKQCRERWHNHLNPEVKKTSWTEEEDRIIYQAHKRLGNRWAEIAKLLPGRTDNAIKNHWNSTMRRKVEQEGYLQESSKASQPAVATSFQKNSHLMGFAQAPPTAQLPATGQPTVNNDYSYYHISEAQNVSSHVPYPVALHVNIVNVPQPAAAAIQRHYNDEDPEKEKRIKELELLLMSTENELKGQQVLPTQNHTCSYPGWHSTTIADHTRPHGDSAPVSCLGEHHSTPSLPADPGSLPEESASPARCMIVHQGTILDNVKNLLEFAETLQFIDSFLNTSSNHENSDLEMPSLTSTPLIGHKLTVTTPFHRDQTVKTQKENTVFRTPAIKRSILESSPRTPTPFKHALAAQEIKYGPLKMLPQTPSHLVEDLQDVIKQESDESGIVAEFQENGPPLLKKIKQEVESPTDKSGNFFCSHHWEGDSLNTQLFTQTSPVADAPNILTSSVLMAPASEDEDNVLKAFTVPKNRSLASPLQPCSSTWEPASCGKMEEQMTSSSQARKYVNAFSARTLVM
Chain of Oxysterols receptor LXR-beta (Homo sapiens) (P55055 whole entry, looked up, the tested form may be a part): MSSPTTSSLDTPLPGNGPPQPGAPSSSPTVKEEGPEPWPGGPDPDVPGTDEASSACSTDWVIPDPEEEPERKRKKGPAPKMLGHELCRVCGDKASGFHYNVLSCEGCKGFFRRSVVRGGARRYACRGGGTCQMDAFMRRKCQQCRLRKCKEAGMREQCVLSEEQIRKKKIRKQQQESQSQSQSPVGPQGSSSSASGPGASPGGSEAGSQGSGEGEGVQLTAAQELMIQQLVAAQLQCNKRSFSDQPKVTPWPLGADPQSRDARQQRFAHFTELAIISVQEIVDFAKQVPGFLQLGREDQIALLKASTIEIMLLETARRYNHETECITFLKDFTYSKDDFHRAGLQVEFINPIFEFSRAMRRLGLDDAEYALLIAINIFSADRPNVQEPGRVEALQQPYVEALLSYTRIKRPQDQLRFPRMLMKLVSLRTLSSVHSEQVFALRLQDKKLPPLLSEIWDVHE
Chain of Glucocorticoid receptor (Homo sapiens) (P04150 whole entry, looked up, the tested form may be a part): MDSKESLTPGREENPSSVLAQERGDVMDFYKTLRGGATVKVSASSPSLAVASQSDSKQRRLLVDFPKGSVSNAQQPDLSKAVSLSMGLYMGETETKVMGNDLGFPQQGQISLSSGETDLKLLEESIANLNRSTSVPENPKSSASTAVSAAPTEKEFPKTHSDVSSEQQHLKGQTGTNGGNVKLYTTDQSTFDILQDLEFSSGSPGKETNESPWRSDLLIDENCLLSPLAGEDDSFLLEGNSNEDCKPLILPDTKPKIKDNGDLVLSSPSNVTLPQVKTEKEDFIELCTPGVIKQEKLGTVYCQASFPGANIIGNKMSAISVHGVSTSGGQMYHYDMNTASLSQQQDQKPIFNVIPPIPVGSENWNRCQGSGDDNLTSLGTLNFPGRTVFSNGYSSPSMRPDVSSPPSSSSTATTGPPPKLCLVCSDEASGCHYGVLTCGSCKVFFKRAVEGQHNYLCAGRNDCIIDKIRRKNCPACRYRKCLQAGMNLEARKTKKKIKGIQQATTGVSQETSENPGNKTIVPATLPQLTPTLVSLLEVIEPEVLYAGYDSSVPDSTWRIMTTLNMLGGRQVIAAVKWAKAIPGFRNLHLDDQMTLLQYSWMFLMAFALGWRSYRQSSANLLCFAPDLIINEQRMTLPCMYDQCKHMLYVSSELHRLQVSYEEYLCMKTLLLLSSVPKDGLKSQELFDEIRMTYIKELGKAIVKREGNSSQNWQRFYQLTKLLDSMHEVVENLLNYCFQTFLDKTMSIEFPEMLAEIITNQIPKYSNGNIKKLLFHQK
Chain of Hepatocyte nuclear factor 4-alpha (Homo sapiens) (P41235 whole entry, looked up, the tested form may be a part): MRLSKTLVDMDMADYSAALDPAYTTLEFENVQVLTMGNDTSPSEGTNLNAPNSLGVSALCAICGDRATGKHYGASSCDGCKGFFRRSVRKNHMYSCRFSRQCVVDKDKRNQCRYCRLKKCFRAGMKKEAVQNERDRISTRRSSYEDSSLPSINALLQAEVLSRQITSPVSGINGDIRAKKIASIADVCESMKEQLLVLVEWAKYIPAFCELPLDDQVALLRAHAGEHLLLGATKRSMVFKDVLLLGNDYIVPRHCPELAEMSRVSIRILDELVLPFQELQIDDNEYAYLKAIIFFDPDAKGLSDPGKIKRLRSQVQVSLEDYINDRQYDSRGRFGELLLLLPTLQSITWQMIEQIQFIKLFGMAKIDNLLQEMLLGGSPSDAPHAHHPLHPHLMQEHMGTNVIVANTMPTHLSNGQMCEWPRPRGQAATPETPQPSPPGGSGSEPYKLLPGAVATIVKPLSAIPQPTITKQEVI
Chain of Nuclear respiratory factor 1 (Homo sapiens) (Q16656 whole entry, looked up): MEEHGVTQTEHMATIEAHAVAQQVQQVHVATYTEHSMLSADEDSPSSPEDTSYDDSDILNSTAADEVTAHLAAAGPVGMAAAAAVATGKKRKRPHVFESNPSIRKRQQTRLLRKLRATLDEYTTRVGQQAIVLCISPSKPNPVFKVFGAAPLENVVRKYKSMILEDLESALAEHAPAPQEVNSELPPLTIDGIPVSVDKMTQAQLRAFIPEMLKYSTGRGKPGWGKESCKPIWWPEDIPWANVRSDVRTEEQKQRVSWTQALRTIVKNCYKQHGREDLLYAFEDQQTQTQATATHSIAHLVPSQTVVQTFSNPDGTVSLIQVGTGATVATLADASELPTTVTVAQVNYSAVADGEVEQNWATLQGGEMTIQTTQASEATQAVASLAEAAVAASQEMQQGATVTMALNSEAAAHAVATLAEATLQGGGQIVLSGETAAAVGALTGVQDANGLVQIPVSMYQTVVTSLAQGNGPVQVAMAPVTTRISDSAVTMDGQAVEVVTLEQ
Chain of Myc proto-oncogene protein (Homo sapiens) (P01106 whole entry, looked up): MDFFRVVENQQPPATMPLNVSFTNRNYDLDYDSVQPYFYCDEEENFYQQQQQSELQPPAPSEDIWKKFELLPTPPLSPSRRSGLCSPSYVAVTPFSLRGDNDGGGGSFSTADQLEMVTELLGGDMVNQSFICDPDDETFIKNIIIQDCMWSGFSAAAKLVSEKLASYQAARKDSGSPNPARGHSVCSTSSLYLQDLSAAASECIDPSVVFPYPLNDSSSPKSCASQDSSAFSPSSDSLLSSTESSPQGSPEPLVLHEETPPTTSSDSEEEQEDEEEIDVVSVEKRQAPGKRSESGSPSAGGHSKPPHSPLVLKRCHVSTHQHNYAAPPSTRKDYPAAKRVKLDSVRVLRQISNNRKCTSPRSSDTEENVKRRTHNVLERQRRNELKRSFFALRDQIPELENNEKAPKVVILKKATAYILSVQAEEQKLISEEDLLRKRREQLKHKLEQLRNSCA
Chain of Bile acid receptor (Homo sapiens) (Q96RI1 whole entry, looked up, the tested form may be a part): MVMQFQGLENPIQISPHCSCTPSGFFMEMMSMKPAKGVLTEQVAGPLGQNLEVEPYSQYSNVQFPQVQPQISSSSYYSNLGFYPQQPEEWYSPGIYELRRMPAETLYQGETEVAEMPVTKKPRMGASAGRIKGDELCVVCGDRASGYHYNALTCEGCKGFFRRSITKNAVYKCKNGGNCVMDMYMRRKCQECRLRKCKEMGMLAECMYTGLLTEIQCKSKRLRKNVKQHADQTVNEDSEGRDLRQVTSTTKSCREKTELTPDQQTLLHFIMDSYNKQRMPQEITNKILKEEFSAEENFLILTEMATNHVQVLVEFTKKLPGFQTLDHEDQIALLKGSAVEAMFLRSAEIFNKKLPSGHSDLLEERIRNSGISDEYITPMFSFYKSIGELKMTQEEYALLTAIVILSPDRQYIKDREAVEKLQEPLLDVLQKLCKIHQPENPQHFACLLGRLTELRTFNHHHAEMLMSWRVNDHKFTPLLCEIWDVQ

CCCCCCC(C=O)=Cc1ccccc1
outcome [1]: inactive
outcome [2]: inactive
outcome [3]: inactive
outcome [4]: inactive
outcome [5]: inactive
outcome [6]: inactive
outcome [7]: inactive
outcome [8]: inactive
AC50 [9]: 60 µM (active)
outcome [9]: inactive
outcome [10]: inactive
outcome [11]: inactive
AC50 [12]: 27.8 µM (active) and 41 µM (active)
AC50 [13]: 159 µM (active)
outcome [13]: inactive
AC50 [14]: 27.4 µM (active)
AC50 [15]: 36.6 µM (active)
AC50 [16]: 35.6 µM (active)
AC50 [17]: 36.6 µM (active)
AC50 [18]: 27.2 µM (active) and 15.8 µM (active)

CCN(CC)CCOc1ccc(C(=C(Cl)c2ccccc2)c2ccccc2)cc1
outcome [1]: inactive
AC50 [2]: 14.8 µM (active)
outcome [2]: inactive
outcome [3]: inactive
outcome [4]: inactive
outcome [5]: inactive
AC50 [7]: 14.5 µM (active)
outcome [7]: inactive
AC50 [8]: 14.7 µM (active)
outcome [8]: inactive
AC50 [9]: 14.8 µM (active)
outcome [9]: inactive
outcome [10]: inactive
outcome [11]: inactive
AC50 [13]: 7.1 µM (active)
outcome [13]: inactive
AC50 [14]: 13.5 µM (active)
AC50 [15]: 6.51 µM (active)
AC50 [16]: 13.8 µM (active)
AC50 [17]: 12.4 µM (active)
outcome [18]: inactive

C=CCc1ccc(OC)c(OC)c1
outcome [1]: inactive
outcome [2]: inactive
outcome [4]: inactive
outcome [7]: inactive
outcome [8]: inactive
outcome [9]: inactive
outcome [10]: inactive
outcome [11]: inactive
outcome [12]: inactive
outcome [13]: inactive
outcome [14]: inactive
outcome [15]: inactive
outcome [16]: inactive
outcome [17]: inactive
outcome [18]: inactive

Cn1cnc2c1c(=O)[nH]c(=O)n2C
outcome [1]: inactive
outcome [2]: inactive
outcome [6]: inactive
outcome [7]: inactive
outcome [8]: inactive
outcome [9]: inactive
outcome [10]: inactive
outcome [11]: inactive
outcome [12]: inactive
outcome [13]: inactive
outcome [14]: inactive
outcome [15]: inactive
outcome [16]: inactive
outcome [17]: inactive

CC(C)OC(=O)C(C)(C)Oc1ccc(C(=O)c2ccc(Cl)cc2)cc1
outcome [1]: inactive
AC50 [2]: 26.8 µM (active)
outcome [4]: inactive
AC50 [6]: 26.9 µM (active)
outcome [7]: inactive
outcome [8]: inactive
outcome [9]: inactive
outcome [10]: inactive
outcome [11]: inactive
AC50 [12]: 25 µM (active)
AC50 [13]: 19.8 µM (active)
outcome [14]: inactive
AC50 [15]: 30.6 µM (active)
outcome [16]: inactive
AC50 [17]: 32.4 µM (active)

COc1ccc(OC(F)(F)F)cc1CN[C@H]1CCCN[C@H]1c1ccccc1
outcome [3]: inactive
outcome [4]: inactive
outcome [19]: inactive
outcome [5]: inactive
outcome [6]: inactive
outcome [7]: inactive
outcome [8]: inactive
outcome [9]: inactive
outcome [10]: inactive
outcome [11]: inactive
AC50 [12]: 11 µM (active)
outcome [13]: inactive
AC50 [14]: 6.74 µM (active)
AC50 [15]: 20 µM (active)
outcome [16]: inactive
AC50 [17]: 26.9 µM (active)
outcome [18]: inactive

O=C(O)c1cccnc1
outcome [2]: inactive
outcome [19]: inactive
outcome [5]: inactive
outcome [6]: inactive
outcome [7]: inactive
outcome [8]: inactive
outcome [9]: inactive
outcome [10]: inactive
outcome [11]: inactive
outcome [12]: inactive
outcome [13]: inactive
outcome [14]: inactive
outcome [15]: inactive
outcome [16]: inactive
outcome [17]: inactive
outcome [18]: inactive
